# Data published in PMC4336329 (PLoS ONE, 2015).
# Screen size: about 310,000 compounds; about 14,000 (4.5%) showed an effect of 50% or more. Effects have a minus sign here. The entries come from a sample that favours strong results as a whole.
# Target: human ether-à-go-go-related gene (hERG) potassium channel (human, UniProt Q12809)
# Experiment: primary screen, population patch clamp on CHO cells stably expressing hERG; higher = less effect of the substance
# 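Further: peak tail current of the secondary pulse compared with the same well before compound.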
# human ether-à-go-go-related gene (hERG) potassium channel, sequence (Q12809 whole entry, looked up): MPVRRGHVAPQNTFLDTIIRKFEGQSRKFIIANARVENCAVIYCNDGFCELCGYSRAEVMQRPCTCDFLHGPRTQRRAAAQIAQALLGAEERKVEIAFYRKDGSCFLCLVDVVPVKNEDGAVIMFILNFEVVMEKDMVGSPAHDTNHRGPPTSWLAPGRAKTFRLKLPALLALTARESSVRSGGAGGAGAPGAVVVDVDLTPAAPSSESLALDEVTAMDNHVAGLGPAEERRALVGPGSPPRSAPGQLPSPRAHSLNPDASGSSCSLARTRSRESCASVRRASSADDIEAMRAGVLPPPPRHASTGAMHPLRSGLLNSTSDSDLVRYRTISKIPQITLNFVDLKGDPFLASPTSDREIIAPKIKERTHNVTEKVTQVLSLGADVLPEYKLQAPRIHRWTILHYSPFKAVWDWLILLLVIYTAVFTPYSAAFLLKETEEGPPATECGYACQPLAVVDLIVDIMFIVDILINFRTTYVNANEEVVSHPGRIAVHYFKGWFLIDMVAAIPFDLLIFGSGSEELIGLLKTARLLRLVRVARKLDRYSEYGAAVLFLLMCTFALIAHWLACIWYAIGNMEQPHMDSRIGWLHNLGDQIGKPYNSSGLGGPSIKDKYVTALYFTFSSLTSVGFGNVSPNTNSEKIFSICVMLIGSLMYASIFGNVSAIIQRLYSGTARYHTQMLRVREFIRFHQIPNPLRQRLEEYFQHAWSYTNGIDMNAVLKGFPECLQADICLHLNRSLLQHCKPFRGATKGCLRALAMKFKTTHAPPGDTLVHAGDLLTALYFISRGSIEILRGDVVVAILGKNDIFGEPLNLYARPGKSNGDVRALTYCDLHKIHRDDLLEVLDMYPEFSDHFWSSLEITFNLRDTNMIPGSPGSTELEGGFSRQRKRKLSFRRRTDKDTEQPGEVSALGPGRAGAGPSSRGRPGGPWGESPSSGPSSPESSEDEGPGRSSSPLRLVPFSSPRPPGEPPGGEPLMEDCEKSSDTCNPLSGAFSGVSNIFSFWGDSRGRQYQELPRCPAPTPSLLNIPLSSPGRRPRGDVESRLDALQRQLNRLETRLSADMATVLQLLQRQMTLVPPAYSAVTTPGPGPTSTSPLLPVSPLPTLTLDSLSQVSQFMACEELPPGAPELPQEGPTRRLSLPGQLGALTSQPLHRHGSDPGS
row,SMILES,"hERG current change (%, negative = inhibition) at 10uM [%]"
1,Cc1ccc(-c2c(C)n([O-])c3c([n+]2=O)CCCCC3)o1,-1.3
2,Cc1ccc(S(=O)(=O)N(CC(O)CN2CCCCC2)c2ccccc2)cc1.Cl (stereo not shown),-67.9
3,COc1ccc(C(=O)Nc2nnc(S(=O)(=O)N3CCCCCC3)s2)cc1OC,-0.855
4,Cc1cc2c(cc1C)N(Cc1ccc(Cl)cc1)C1=NCCCN12,-69.8
5,O=[N+]([O-])c1cc(CN2CCC(O)CC2)ccc1Cl,9.08
6,O=C1c2ccc3c4c(ccc(c24)C(=O)N1c1ccc(O)cc1)C(=O)N(c1ccc(O)cc1)C3=O,23.3
7,COc1ccc(OC)c(NC(=O)CSc2nc3ccccc3c(=O)n2CCNC(C)=O)c1,-2.83
8,CCn1c(SCCOc2ccc(Cl)cc2)nnc1-c1cccs1,-53.8
9,COc1cccc(C(C(=O)NC2CCCC2)N(C(=O)c2ccco2)c2ccc(-n3cnnn3)c(C)c2)c1OC (stereo not shown),8.33
10,COc1ccc(-c2csc3nc(-c4ccccc4OC)oc(=O)c23)cc1,19.1
11,COc1cc(C(CC(=O)N2CCN(c3ccccc3)CC2)c2c(OC)cc(OC)c3ccc(=O)oc23)cc(OC)c1OC (stereo not shown),-29
12,COc1ccc(C(=O)NC2CC(C)(C)Cc3c2cnn3-c2ccccc2C)o1 (stereo not shown),-30.5
13,COc1cc(S(=O)(=O)NC2CCCC2)ccc1F,1.19
14,CNc1oc(C)nc1S(=O)(=O)c1ccc(C)cc1,10.6
15,CCn1cnc2cc(NCc3nc4ccccc4n3Cc3ccccc3)ccc21,-65.6
16,O=C(O)C1C2C=CC(C2)C1C(=O)Nc1cccc(C(F)(F)F)c1 (stereo not shown),8.95
17,CCOC(=O)N1CCN(Cc2ccc(OCC(O)CN3CCCCC3)cc2)CC1 (stereo not shown),15.7
18,COc1cccc(CC(=O)OCC(=O)NC2(C#N)CCCCC2)c1,16.5
19,COc1ccc(C(=O)Nn2cnc3ccccc3c2=O)cc1[N+](=O)[O-],-4.64
20,CC(=C1C(=O)c2ccccc2C1=O)N1CCN(CCN=CC2=C(O)CC(C)(C)CC2=O)CC1,-42.3
21,CCn1c(SCC(=O)Nc2oc(-c3ccccc3)c(-c3ccccc3)c2C#N)nnc1-c1ccncc1,-68.2
22,COc1ccc(/C(O)=C2/C(=O)C(=O)N(c3ccccn3)C2c2ccc(F)cc2)cc1 (stereo not shown),35.2
23,CC1CCCN(C(=O)Cc2cn(Cc3cccc(Cl)c3)c3ccccc23)C1 (stereo not shown),-5.42
24,O=C(CCC1CCCN(Cc2cccc(Cl)c2)C1)NCc1ccccc1F (stereo not shown),-50.9
25,CCOc1c(N2CCCCC2)c(=O)c1=O,0.507
26,CCOC(=O)CNC(=S)N(CCCN1CCCC1)Cc1cccs1,-53.6
27,CCN1C(Nc2ccccc2)=NC[C@@H]1C,15.2
28,O=c1cc(C(F)(F)F)c2sc(N3CCCCC3)nc2[nH]1,20.1
